Test results taken from PubChem BioAssay (NCI).
The panel holds about 79,000 compounds, 15% with a hit somewhere; the sample as a whole holds those more often. Unmarked numbers belong to inactive results. Activity calls are given as the source filed them. Rule as the data show it: active = growth inhibition above about 70%; inactive = the rest.

Key:
[1] = NCI Yeast Anticancer Drug Screen. Data for the rad50 strain (AID 155);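 also: 0% = growth of vehicle-only cultures of the same strain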; details: S. cerevisiae rad50 strain growth inhibition, hits give high values
In short: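 Yeast carrying a defined DNA repair defect were exposed to test compounds, and growth was compared with vehicle-treated controls to give percent inhibition.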

[2] = NCI Yeast Anticancer Drug Screen. Data for the mec2-1 strain (AID 157); details: S. cerevisiae mec2-1 strain, hits give high values
In short: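 Cells of the genetically defined mec2-1 yeast strain are incubated with test compound. Inhibition of growth is calculated against vehicle-treated controls.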

[3] = NCI Yeast Anticancer Drug Screen. Data for the sgs1 mgt1 strain (AID 161);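 also: 0% = growth of cultures given vehicle only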; details: S. cerevisiae sgs1 mgt1 strain, hits give high values
In short: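 Test agents were incubated with a DNA-repair-mutant yeast strain. Growth was then read and compared against vehicle-treated controls.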

[4] = NCI Yeast Anticancer Drug Screen. Data for the cln2 rad14 strain (AID 165);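 also: 0% = growth equal to vehicle treated cultures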; details: S. cerevisiae cln2 rad14 strain, hits give high values
In short: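 The screen exposed genetically defined yeast (cln2 rad14) to test compounds and scored growth inhibition relative to vehicle-treated controls.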

[5] = NCI Yeast Anticancer Drug Screen. Data for the bub3 strain (AID 167); details: S. cerevisiae bub3 mutant strain, hits give high values
In short: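 Compounds were applied to a genetically altered yeast strain carrying a cell-cycle control defect. Growth inhibition was scored against vehicle-treated controls.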

[6] = NCI Yeast Anticancer Drug Screen. Data for the mlh1 rad18 strain (AID 175); details: S. cerevisiae mlh1 rad18 strain growth inhibition, hits give high values
In short: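 Compound-treated yeast growth, normalised to vehicle controls. Strain bears defined DNA repair mutations.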

[7] = at 5.0 µM (retest, dose inferred, filed as 0.5)
[8] = at 50.0 µM (retest, dose inferred, filed as 5.0)

Row | Structure (SMILES) | growth inhibition [1, 7] | growth inhibition [1, 8] | growth inhibition ([1]; at 50.0 µM) | growth inhibition [2, 7] | growth inhibition [2, 8] | growth inhibition ([2]; at 50.0 µM) | growth inhibition [3, 7] | growth inhibition [3, 8] | growth inhibition ([3]; at 50.0 µM) | growth inhibition [4, 7] | growth inhibition [4, 8] | growth inhibition ([4]; at 50.0 µM) | growth inhibition [5, 7] | growth inhibition [5, 8] | growth inhibition ([5]; at 50.0 µM) | growth inhibition [6, 7] | growth inhibition [6, 8] | growth inhibition ([6]; at 50.0 µM)
1 | CC(=O)c1ccc2sc3ccccc3c2c1 | -92% | 96% (active) | 96% (active) | -45% | 72% (active) | 57.6% | -59% | 88% (active) | 70.2% (active) | -52% | 86% (active) | 33.4% | -51% | 85% (active) | 88% (active) | -120% | 92% (active) | 88.3% (active)
2 | Cn1c(=NCCc2ccccc2)oc2ccc(Cl)cc21 | -6% | 17% | 6.15% | -7% | 9% | 1.7% | -7% | 29% | 30.3% | -4% | 16% | 73% (active) | 4% | 33% | 18.6% | -3% | 25% | 18.6%
3 | N#CCCN(C(=S)Nc1cccc(C(F)(F)F)c1)C1CCCCC1 | -1% | 69% | 75.3% (active) | 3% | 87% (active) | 75% (active) | -1% | 87% (active) | 82.4% (active) | -1% | 46% | 41.1% | 1% | 81% (active) | 76.2% (active) | 1% | 89% (active) | 61.2%
4 | CCOC(=O)N1CCN(CCCCCCOc2ccc(C(C)(C)C)cc2)CC1 | 3% | 82% (active) | 93.5% (active) | 28% | 87% (active) | 96% (active) | 31% | 97% (active) | 98.1% (active) | 12% | 61% | 94.5% (active) | 7% | 76% (active) | 96.7% (active) | 38% | 97% (active) | 98.6% (active)
5 | O=S(=O)(Sc1ccccc1)C(c1ccccc1)c1ccccc1 | 3% | 72% (active) | -21.6% | 2% | 71% (active) | -1.25% | 2% | 66% | 14.1% | 1% | 28% | -12.8% | -4% | 97% (active) | 62% | 4% | 72% (active) | 6.85%
6 | Cc1cc(N(CCOS(C)(=O)=O)CCOS(C)(=O)=O)ccc1C=Nc1cccc(Cl)c1 | 10% | 80% (active) | 90.3% (active) | 44% | 56% | 51.5% | 4% | 61% | 70.8% (active) | -3% | 57% | 13.1% | 0% | 15% | 29.7% | 24% | 92% (active) | 96.2% (active)
7 | O=C(NCCCl)Nc1c2ccccc2nc2ccccc12 | 15% | 65% | 72% (active) | 8% | 39% | 41% | 4% | 23% | 24.5% | 16% | 23% | 31.4% | -1% | 19% | 34.9% | 9% | 41% | 37%
8 | O=C1C(Cl)=C(N2C(=O)CCC2=O)C(=O)c2ccccc21 | 77% (active) | 98% (active) | 87.6% (active) | 99% (active) | 99% (active) | 90.4% (active) | 99% (active) | 100% (active) | 91.6% (active) | 94% (active) | 99% (active) | 89.4% (active) | 100% (active) | 99% (active) | 88.9% (active) | 72% (active) | 98% (active) | 89% (active)
9 | CC(/C=C1\CCC(CN(C)C)C1=O)c1cccc(Br)c1 (configuration not stated) | -11% | 97% (active) | 93.8% (active) | -1% | 99% (active) | 94% (active) | 5% | 97% (active) | 93.5% (active) | 16% | 98% (active) | 92.2% (active) | 18% | 99% (active) | 92.7% (active) | 7% | 98% (active) | 91.6% (active)
10 | CC(C)/C(Cl)=N\OC(=O)Nc1cccc(F)c1 | 14% | 65% | -5.85% | -7% | 45% | 63% | -6% | 96% (active) | 82.9% (active) | 41% | 28% | 25.9% | -13% | 82% (active) | 69.7% | -3% | 28% | 50.8%
11 | CCC(Cl)COP(=O)(OCC(Cl)CC)OC(c1ccc(Cl)c(Cl)c1)P(=O)(OCC(Cl)CC)OCC(Cl)CC (configuration not stated) | 8% | 23% | 55% | 14% | 11% | 91.2% (active) | -1% | 7% | 93% (active) | -10% | 1% | 76.2% (active) | -3% | 9% | 55.6% | 7% | 37% | 85.7% (active)
12 | Cc1cc2oc3c(ccc(=O)n3C)c(=O)c2c(C)c1Cl | 9% | 38% | 53.7% | 10% | 23% | 29.4% | 22% | 21% | 54.8% | 20% | 13% | 25.9% | 18% | 10% | 30.2% | 11% | 48% | 17.9%
13 | Cc1ccc(O)c(C(c2cc(C)ccc2O)c2cc([N+](=O)[O-])ccc2O)c1 | 23% | 97% (active) | 90.9% (active) | 7% | 99% (active) | 93.1% (active) | 17% | 99% (active) | 40.5% | 17% | 99% (active) | 90.8% (active) | 5% | 99% (active) | 91.8% (active) | 24% | 97% (active) | 91.3% (active)
14 | COc1ccc(NC(=O)/C(=C/c2ccccc2)C(C)=O)cc1 | 59% | 98% (active) | 98.1% (active) | 57% | 99% (active) | 98.2% (active) | 53% | 98% (active) | 98.5% (active) | 19% | 95% (active) | 97.5% (active) | 65% | 98% (active) | 98.1% (active) | 68% | 99% (active) | 98.1% (active)
15 | CCC(/C=C/C(C)C1CCC2C3CC=C4C/C(=N/NC(N)=O)CCC4(C)C3CCC12C)C(C)C (configuration not stated) | -7% | 6% | 9.95% | -3% | 2% | 9.3% | -3% | -5% | 50.9% | -7% | -9% | -1.15% | -3% | 2% | 24.1% | -3% | 5% | 28.9%
16 | Oc1ccc(CC2CCC(O)CC2)cc1 (configuration not stated) | -169% | -33% | 50.5% | -61% | -33% | 28.6% | -66% | -54% | 22.6% | -59% | -43% | 45% | -76% | -24% | 46.6% | -121% | -78% | 24.2%
17 | O=C(Nn1cc(F)c(=O)[nH]c1=O)C12CC3CC(CC(C3)C1)C2 | 41% | 92% (active) | 21.8% | 20% | 96% (active) | 51.4% | 42% | 96% (active) | 91.4% (active) | 20% | 52% | 86.1% (active) | 41% | 90% (active) | 87.5% (active) | 41% | 97% (active) | 57.9%
18 | CCOC(=O)C(CCOC)C(=O)OCC | 4% | 81% (active) | 73.3% (active) | 0% | 30% | 70.9% (active) | 1% | 46% | 43.9% | 3% | 65% | 41.8% | 1% | 48% | 95.7% (active) | 5% | 72% (active) | 43.6%
19 | COC(=O)Cn1/c(=N\N=C(/C)c2ccc(C)cc2)sc2ccccc21 | -13% | 7% | 35% | -2% | -2% | 26.7% | -10% | 28% | 40.4% | -10% | 16% | 15.3% | -11% | 11% | 35.9% | -20% | 36% | 40.6%
